In ChEMBL document CHEMBL1157539, “Thousands of chemical starting points for antimalarial lead identification” (Nature, 2010) one finds Inhibition data, which are given here for 11 molecules.

Common to all, as to assay type: functional
Test [1] relates to Plasmodium falciparum. The experiment in a line: GSK_TCMDC: Inhibition of Plasmodium falciparum 3D7 in whole red blood cells, using parasite LDH activity as an index of growth. Test compounds present at 2uM.
Test [2] has as its system Plasmodium falciparum. Briefly: GSK_TCMDC: Inhibition of Plasmodium falciparum Dd2 in whole red blood cells, using parasite LDH activity as an index of growth. Test compounds present at 2uM.
The next test relates to HepG2. The experiment in a line: GSK_TCMDC: Percent inhibition of human HepG2 cell line. Test compounds present at 10uM.

For orientation: Inhibition means the change of the read-out against control, counted positive when it falls. Read a high Inhibition as a response far below the control. Consider `Cc1ccc(S(=O)(=O)N(CCCNCc2cccc(O)c2)c2ccccc2)cc1`, for which the Inhibition is 95% with Plasmodium falciparum [1], 94% with Plasmodium falciparum [2] and 6% in the test on HepG2.

Turning to `Cl.N=C(N)c1ccc2[nH]c(SCc3ccccc3)nc2c1`, the values for the Inhibition with Plasmodium falciparum [1], with Plasmodium falciparum [2] and with HepG2 were 97%, 100% and 0%, respectively.

For `COc1ccc(CNC2CCN(C)CC2)cc1-c1ccc(S(=O)(=O)NCc2ccccc2)s1.O=C(O)C(F)(F)F`, the Inhibition is 100% in the test on Plasmodium falciparum [1], 100% with Plasmodium falciparum [2] and 62% with HepG2.

Turning to `COc1ccc(NC(=O)[C@H](CC(C)C)Nc2cc(C)nc(NCCc3ccccc3)n2)cc1.O=C(O)C(F)(F)F`, the Inhibition stood at 100% with Plasmodium falciparum [1], 74% with Plasmodium falciparum [2] and 13% in the test on HepG2.

With `CNCCNCc1cccc(-c2cccc(-c3nc4cccc(C)c4[nH]3)c2)c1.O=C(O)C(F)(F)F`, the figures for the Inhibition in the test on Plasmodium falciparum [1], with Plasmodium falciparum [2] and in the test on HepG2 were 98%, 9% and 6%, respectively.

`Nc1cc(-c2cccc(Cl)c2)nn1-c1ccnc2cc(Cl)ccc12`: the Inhibition in the test with Plasmodium falciparum [1] was 99%; with Plasmodium falciparum [2] it was 33%; with HepG2, 0%.

Consider `CC(C)C(NC(=O)Cc1cccc2ccccc12)C(=O)Nc1cccc(C#N)c1` (stereo not drawn), for which the values for the Inhibition in the test with Plasmodium falciparum [1], in the test with Plasmodium falciparum [2] and in the test on HepG2 were 92%, 91% and 0%, respectively.

Take `COc1ccc(C=C2SC(=O)N=C2Nc2ccccc2)c(OC)c1`: the Inhibition in the test with Plasmodium falciparum [1] is recorded as 91%; in the test on Plasmodium falciparum [2], 89%; in the test on HepG2, 51%.

On to `NC(=O)c1ccc(C(=O)Nc2cccc(-c3csc(-c4nc5ccccc5[nH]4)c3)c2)cc1`, for which the Inhibition in the test on Plasmodium falciparum [1] was determined as 100%; in the test on Plasmodium falciparum [2], 35%; in the test on HepG2, 14%.

For the molecule `CN1CCN(c2ccc(-c3cccc(NC(=O)c4cccc([N+](=O)[O-])c4)c3)nn2)CC1`, the Inhibition came to 99% with Plasmodium falciparum [1], 35% in the test with Plasmodium falciparum [2] and 21% in the test with HepG2.

Consider `COc1ccc(-c2nc3c(N)nc(N)nc3nc2-c2ccccc2Cl)cc1.COc1ccc(-c2nc3nc(N)nc(N)c3nc2-c2ccccc2Cl)cc1.Cl`, for which the Inhibition with Plasmodium falciparum [1] is 93%; in the test with Plasmodium falciparum [2], 0%; in the test on HepG2 it was 45%.
